Results published in PubChem BioAssay (EPA / NIEHS).
Activity calls are given as the source filed them. How the source made its calls: active means hit-call score of the fitted dose curve at least 0.9, where 1 is the maximum; inactive means score below 0.9.

Read-out: Interleukin-8 (IL8), CXCL8 (gene 3576)
Test: BSK_BF4T_IL8: BioMAP Diversity Plus: BF4T Assay for Interleukin-8 (IL8) Biomarker Activity (AID 2284263)
Settings: primary human bronchial epithelial cells with fibroblasts
Description: BSK_BF4T is a cell-based, multiplexed-readout assay that uses bronchial epithelial cells and dermal fibroblasts, a human vascular primary cell, with measurements taken at 24 hours after chemical dosing in a microplate: 96-well plate.BSK_BF4T_IL8 is an assay component measured in the BSK_BF4T assay. It measures IL-8 antibody related to regulation of gene expression using ELISA technology.Data from the assay component BSK_BF4T_IL8 was analyzed at the endpoint, BSK_BF4T_IL8, in the positive analysis fitting direction relative to DMSO as the negative control and baseline of activity. Using a type of binding reporter, gain or loss-of-signal activity can be used to understand protein changes. To generalize the intended target to other relatable targets, this assay endpoint is annotated to the 'cytokine' intended target family, where the subfamily is 'interleukins'.
The levels of cell surface (or secreted, indicated by the prefix "s") biomarker endpoints were measured by ELISA. Overt cytotoxicity to cells in confluent adherent cultures (all systems other than the BT system) was assessed by measuring total protein levels using sulforhodamine B (SRB) staining in parallel cultures at the time of biomarker measurements, indicated as SRB endpoints. For proliferation assays for adherent cell types, individual cell types are cultured at sub-confluence and relative cell numbers quantified by SRB staining at time points optimized for each system (48 h: 3C and CASM3C systems; 72 h: BT and HDF3CGF systems; 96 h: SAg system). SRB was performed by staining cells with 0.1% SRB after fixation with 10% TCA and reading wells at 560 nm.Viability and proliferation of PBMC (T cells) was quantified by Alamar Blue reduction for the SAg and BT systems. For PBMC viability (referred to as PBMC Cytotoxicity within the assay endpoint names), cells were plated (75,000/well in a 96-well plate) and then chemical samples added for 1 h before addition of activators, SEB and TSST-1 (20 ng/mL final concentration each). Cells were incubated for 90 h. Then, Alamar Blue (20 uL/well) (Invitrogen, Cat DAL1100) was added for 6 h, and the plates were read with a fluorescence microplate reader at 546/580 nm (excitation/emission). For PBMC proliferation, cells were plated and activated as above but incubated for only 16 h prior to addition of Alamar Blue. Plates were read after 6 h.

Q: With OCCC(F)(F)C(F)(F)C(F)(F)C(F)(F)F as the compound, how does the outcome read?
A: Its outcome is “inactive”.

Q: Which outcome does the source give for OC(O)(C(F)C(O)(O)C(F)(F)F)C(F)(F)F here?
A: The outcome was “inactive”.

Q: O=C(Cl)C(F)(F)C(F)(F)C(F)(F)C(=O)Cl was tested. Which outcome did it give?
A: The outcome was “inactive”.

Q: For FC(F)C(F)(F)COCC1CO1 (stereo not given), which outcome is on record?
A: The outcome was “inactive”.

Q: Which outcome does the source give for NCC(F)(F)C(F)(F)C(F)(F)C(F)(F)F here?
A: Its outcome is “inactive”.

Q: C[Si](C)(C)C(F)(F)C(F)(F)C(F)(F)F was tested. Which outcome did it give?
A: The outcome was “inactive”.

Q: O=S(=O)(O)CCC(F)(F)C(F)(F)C(F)(F)C(F)(F)C(F)(F)C(F)(F)F was tested. Which outcome did it give?
A: Its outcome is “inactive”.

Q: FC(F)=C(F)C(F)(F)C(F)(F)C(F)(F)C(F)(F)C(F)(F)C(F)(F)F was tested. Which outcome did it give?
A: Its outcome is “inactive”.

Q: Which outcome does the source give for FC(F)(F)C(F)(F)C(F)(F)C(F)(F)C(F)(F)C(F)(F)I here?
A: Its outcome is “inactive”.

Q: FC(F)(F)COC(OCC(F)(F)F)OCC(F)(F)F was tested. Which outcome did it give?
A: Its outcome is “inactive”.
